Results: the supplement of paper PMC8975748
Where a name gives a salt, the structure may show the parent alone. ± gives the standard deviation of the averaged measurements.

Assays:
[1] = tested on: Saccharomyces cerevisiae BY4741 SeMeCo community; assay: mean cell size (pixel area) (pixels); higher = larger cells; details: 10 µM; 24 h; SM minimal medium
Summary of the method: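 Plates of 384 wells were acoustically predosed with drug at a final 10 µM in SM medium, and 70 µl of a Saccharomyces cerevisiae BY4741 preculture diluted from OD600 = 1.0 to OD600 = 0.3 was added for 24 h. The yeast formed a four-plasmid fluorescent community in which each plasmid complements one auxotrophy and carries a fluorescent marker. Fixed cells were imaged by automated confocal microscopy and analysed in Harmony for mean cell pixel area per well. Values are means of 3 replicates. Same SeMeCo high-content imaging drug screen: Selleck FDA-approved drugs at 10 µM, 24 h in SM medium, 384-well plates, 3 replicates.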

[2] = tested on: Saccharomyces cerevisiae BY4741 SeMeCo community; assay: z-score of prototroph abundance vs DMSO median; higher = larger share of this subpopulation than in DMSO controls; details: 10 µM; 24 h; SM minimal medium; subpopulation (auxotrophy): Prototroph
Summary of the method: (§1)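 A Saccharomyces cerevisiae BY4741 community carried four plasmids, each restoring one auxotrophy and encoding a distinct fluorescent protein. It was pre-grown overnight to OD600 1.0, diluted to 0.3, and 70 µl was added to 384-well plates acoustically predosed with library drugs (10 µM final), then grown 24 h in minimal SM medium. Cells were paraformaldehyde-fixed and imaged by automated confocal microscopy, with single-auxotroph fluorescent strains setting thresholds and autofluorescence correction. Each subpopulation's abundance was scored as a z-score against the vehicle-well median.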

[3] = tested on: Saccharomyces cerevisiae BY4741 SeMeCo community; assay: z-score of subpopulation abundance vs DMSO median, subpopulation auxotrophic for M; higher = larger share of this subpopulation than in DMSO controls; details: 10 µM; 24 h; SM minimal medium; subpopulation (auxotrophy): M
Summary of the method: as §1

[4] = tested on: Saccharomyces cerevisiae BY4741 SeMeCo community; assay: z-score of subpopulation abundance vs DMSO median, subpopulation auxotrophic for L; higher = larger share of this subpopulation than in DMSO controls; details: 10 µM; 24 h; SM minimal medium; subpopulation (auxotrophy): L
Summary of the method: as §1

[5] = tested on: Saccharomyces cerevisiae BY4741 SeMeCo community; assay: z-score of subpopulation abundance vs DMSO median, subpopulation auxotrophic for U; higher = larger share of this subpopulation than in DMSO controls; details: 10 µM; 24 h; SM minimal medium; subpopulation (auxotrophy): U
Summary of the method: as §1

[6] = tested on: Saccharomyces cerevisiae BY4741 SeMeCo community; assay: z-score of subpopulation abundance vs DMSO median, subpopulation auxotrophic for LU; higher = larger share of this subpopulation than in DMSO controls; details: 10 µM; 24 h; SM minimal medium; subpopulation (auxotrophy): LU
Summary of the method: as §1

[7] = tested on: Saccharomyces cerevisiae BY4741 SeMeCo community; assay: z-score of subpopulation abundance vs DMSO median, subpopulation auxotrophic for LM; higher = larger share of this subpopulation than in DMSO controls; details: 10 µM; 24 h; SM minimal medium; subpopulation (auxotrophy): LM
Summary of the method: as §1

[8] = tested on: Saccharomyces cerevisiae BY4741 SeMeCo community; assay: z-score of subpopulation abundance vs DMSO median, subpopulation auxotrophic for HM; higher = larger share of this subpopulation than in DMSO controls; details: 10 µM; 24 h; SM minimal medium; subpopulation (auxotrophy): HM
Summary of the method: as §1

[9] = tested on: Saccharomyces cerevisiae BY4741 SeMeCo community; assay: z-score of subpopulation abundance vs DMSO median, subpopulation auxotrophic for HU; higher = larger share of this subpopulation than in DMSO controls; details: 10 µM; 24 h; SM minimal medium; subpopulation (auxotrophy): HU
Summary of the method: as §1

[10] = tested on: Saccharomyces cerevisiae BY4741 SeMeCo community; assay: z-score of subpopulation abundance vs DMSO median, subpopulation auxotrophic for UM; higher = larger share of this subpopulation than in DMSO controls; details: 10 µM; 24 h; SM minimal medium; subpopulation (auxotrophy): UM
Summary of the method: as §1

[11] = tested on: Saccharomyces cerevisiae BY4741 SeMeCo community; assay: z-score of subpopulation abundance vs DMSO median, subpopulation auxotrophic for HL; higher = larger share of this subpopulation than in DMSO controls; details: 10 µM; 24 h; SM minimal medium; subpopulation (auxotrophy): HL
Summary of the method: as §1

[12] = tested on: Saccharomyces cerevisiae BY4741 SeMeCo community; assay: z-score of subpopulation abundance vs DMSO median, subpopulation auxotrophic for HLU; higher = larger share of this subpopulation than in DMSO controls; details: 10 µM; 24 h; SM minimal medium; subpopulation (auxotrophy): HLU
Summary of the method: as §1

[13] = tested on: Saccharomyces cerevisiae BY4741 SeMeCo community; assay: z-score of subpopulation abundance vs DMSO median, subpopulation auxotrophic for HLM; higher = larger share of this subpopulation than in DMSO controls; details: 10 µM; 24 h; SM minimal medium; subpopulation (auxotrophy): HLM
Summary of the method: as §1

[14] = tested on: Saccharomyces cerevisiae BY4741 SeMeCo community; assay: z-score of subpopulation abundance vs DMSO median, subpopulation auxotrophic for HUM; higher = larger share of this subpopulation than in DMSO controls; details: 10 µM; 24 h; SM minimal medium; subpopulation (auxotrophy): HUM
Summary of the method: as §1

[15] = tested on: Saccharomyces cerevisiae BY4741 SeMeCo community; assay: z-score of subpopulation abundance vs DMSO median, subpopulation auxotrophic for LUM; higher = larger share of this subpopulation than in DMSO controls; details: 10 µM; 24 h; SM minimal medium; subpopulation (auxotrophy): LUM
Summary of the method: as §1

[16] = tested on: Saccharomyces cerevisiae BY4741 SeMeCo community; assay: z-score of subpopulation abundance vs DMSO median, subpopulation auxotrophic for H; higher = larger share of this subpopulation than in DMSO controls; details: 10 µM; 24 h; SM minimal medium; subpopulation (auxotrophy): H
Summary of the method: as §1

[17] = tested on: Saccharomyces cerevisiae BY4741 SeMeCo community; assay: z-score of subpopulation abundance vs DMSO median, subpopulation auxotrophic for HLUM; higher = larger share of this subpopulation than in DMSO controls; details: 10 µM; 24 h; SM minimal medium; subpopulation (auxotrophy): HLUM
Summary of the method: as §1

| Structure (SMILES) | mean cell size [1] | z-score of prototroph abundance [2] | z-score of subpopulation abundance [3] | z-score of subpopulation abundance [4] | z-score of subpopulation abundance [5] | z-score of subpopulation abundance [6] | z-score of subpopulation abundance [7] | z-score of subpopulation abundance [8] | z-score of subpopulation abundance [9] | z-score of subpopulation abundance [10] | z-score of subpopulation abundance [11] | z-score of subpopulation abundance [12] | z-score of subpopulation abundance [13] | z-score of subpopulation abundance [14] | z-score of subpopulation abundance [15] | z-score of subpopulation abundance [16] | z-score of subpopulation abundance [17] |
| --- | --- | --- | --- | --- | --- | --- | --- | --- | --- | --- | --- | --- | --- | --- | --- | --- | --- |
| CC(C)[N+](C)(CCOC(=O)C1c2ccccc2Oc2ccccc21)C(C)C [Propantheline bromide] | 12.5 ± 0.22 | 0.94 | 1.26 | -0.57 | -0.28 | -0.92 | -0.04 | 0.76 | -0.76 | -1.12 | -0.65 | -1.23 | -0.74 | -1.29 | -1.5 |  |  |
| O=C1OC(CN2CCOCC2)CN1/N=C/c1ccc([N+](=O)[O-])o1 (centres undefined) [Furaltadone HCl] | 12.75 ± 0.12 | 0.34 | 0.83 | -0.94 |  | -0.14 | -0.57 | 0.11 |  | 0.47 | -0.67 | -0.79 | -0.4 | -0.1 | -0.33 | -0.56 | -0.39 |
| COc1ccc2cc([C@H](C)C(=O)O)ccc2c1 [Naproxen Sodium] | 12.84 ± 0.07 | 1.33 | 0.17 | 0.02 | -1.01 | -0.46 | -0.16 | -0.61 | -1.5 | -2.49 | 0.47 | 0 | 0.18 | -2.32 | -0.75 | -0.42 |  |
| O=C1NCC2(CCN(CCc3ccccc3)CC2)O1 [Fenspiride HCl] | 12.6 ± 0.16 |  | 0.25 | -0.18 | 0.18 | -0.49 | -0.15 | -0.15 |  |  | 0.27 | 1.03 | 0.35 | -0.64 | -0.59 | -0.41 | 1.16 |
| Clc1ccc(COC(Cn2ccnc2)c2ccc(Cl)cc2Cl)cc1 (centres undefined) [Econazole] | 11.9 ± 0.17 | -7.96 | -1.6 | -1.62 | 0.12 | -0.93 | -1.56 | 2.71 | 5.61 |  | 12.8 | 4.6 | 17.3 | 4.19 | 3.58 | 20.3 |  |
| CN(C)CCCN1c2ccccc2Sc2ccc(Cl)cc21 [Chlorpromazine HCl] | 12.3 ± 0.24 | -0.29 | 0.41 | -0.35 | 0.63 | -0.32 | 0.96 | 0.19 |  | 0.5 |  | -0.85 | 0.11 | 0.9 |  | -0.33 | 0.29 |
| COC(=O)C1=C(C)NC(C)=C(C(=O)OC(C)C)C1c1cccc2nonc12 (centres undefined) [Isradipine] | 12.49 ± 0.11 | -0.42 | -0.1 | -0.22 | 0.74 | 0.62 | -1.09 | -0.24 |  | 1.06 | -0.52 | 0.04 | -0.7 | 0.44 | -0.39 | -0.09 | 0.04 |
| Cn1c(=O)c2c(ncn2CC2OCCO2)n(C)c1=O [Doxofylline] | 12.2 ± 0.51 | 0.31 | -0.41 | 0.55 | -0.22 | 0.9 | 0.49 | -0.89 | -0.64 | -0.67 |  | -0.64 | -0.9 | -0.34 | -0.24 | -0.27 |  |
| CCN(CC)CCNC(=O)c1cc(Cl)c(N)cc1OC [Metoclopramide HCl] | 12.4 ± 0.31 | 0.83 | 1.12 | -0.18 | -1.06 | -1.25 | 0.33 | 1.14 | -0.72 | -1.49 |  | -0.43 | -0.58 | -1.06 | -0.48 | -1.04 |  |
| CN1[C@@H]2CC[C@H]1C[C@@H](OC(=O)c1c[nH]c3ccccc13)C2 [Tropisetron HCl] | 12.57 ± 0.083 |  | 1.04 | 0.79 | -0.06 | 1 | 1.09 | 0.26 | -0.68 | 0.28 | -0.91 | 0.2 | -0.38 | 0.19 | 0.15 | -0.68 |  |
| CCOC(=O)OC(C)OC1=C(C(=O)Nc2ccccn2)N(C)S(=O)(=O)c2ccccc21 (centres undefined) [Ampiroxicam] | 12.3 ± 0.37 | 0.81 | 0 | -0.1 | -0.79 | -0.67 | 0.15 |  | -0.62 | 0.08 | -0.64 | -0.83 | -0.4 | -0.48 | -0.42 | -0.19 | -0.78 |
| CCn1cc(C(=O)O)c(=O)c2cc(F)c(N3CCN(C)CC3)cc21 [Pefloxacin Mesylate] | 12.48 ± 0.059 | 0.1 | -0.16 | -0.33 | 0.14 | -0.06 | 0 |  | -0.36 | -0.04 | 0 | -0.54 | -0.1 | -0.57 | 0.18 | -0.3 | -0.95 |
| C[N+](C)(C)CCOC(=O)CCC(=O)OCC[N+](C)(C)C [Succinylcholine Chloride Dihydrate] | 12 ± 0.24 | 0.17 | 1.02 | -0.65 | 0.38 | -1.48 | 0.01 |  | -0.93 | 0.5 | -0.8 | -0.97 | -0.3 | -0.03 | -0.49 | -0.95 | 0.02 |
| CO[C@@]1(NC(=O)C(C(=O)O)c2ccc(O)cc2)C(=O)N2C(C(=O)O)=C(CSc3nnnn3C)CO[C@@H]21 (some centres undefined) [Latamoxef sodium] | 12.7 ± 0.16 | 0.35 | 0.17 | -0.05 | -0.29 | -0.08 | -0.29 | -0.22 | 0 | -0.41 | -0.07 | 0.4 | 0.83 | -0.43 |  | 0.8 |  |
| C#C[C@]1(O)CC[C@H]2[C@@H]3CCc4cc(OC5CCCC5)ccc4[C@H]3CC[C@@]21C [Quinestrol] | 12.4 ± 0.25 | -0.35 | 0.32 | 1.42 | -0.2 | 1.93 | -0.07 |  | 0.41 | -0.33 | 0.28 | 0.72 | 0.37 | 0.52 | 0.36 | 0.33 | 0.63 |
